Experiment [1] deals with TRPC4 beta (transient receptor potential cation channel C4), mouse. Nature of the experiment: TRPC4 cation channel opening, retest – cell-based, Fluo4 calcium, HEK293 TRPC4beta/mu-opioid, duplicates, 10 µM, confirmation (AID 2426;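 active = fluorescence ratio normalized to control raised more than 50% in primary screen plus both repeat runs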;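 as to activation: percent rise of integrated ratio over buffer wells lacking compound which define 0%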). The note with it: Fluo4 calcium fluorescence, at 10 µM; hits give high values.
Experiment [2] concerns transient receptor potential cation channel C4 beta (TRPC4), mouse. Nature of the experiment: TRPC4 cation channel opening, second retest – cell-based, second round, Fluo4, HEK293 TRPC4beta/mu-opioid, 1 µM, confirmation (AID 2461;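 active = primary screen active and over 50% activation in each of two duplicate runs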). The note with it: Fluo4 calcium fluorescence, at 1 µM; hits give high values.
The test system of experiment [3] is TRPC4 (transient receptor potential cation channel C4 beta), mouse. Nature of the experiment: potentiation of DAMGO EC20 TRPC4 response – cell-based, second round, Fluo-4, HEK293 TRPC4beta/mu-opioid, 1 µM, confirmation (AID 2554;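 active = primary screen hit whose fluorescence ratio, in both repeats, exceeds the weak agonist control mean by 3 SD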). As to conditions: DAMGO EC20, Fluo-4 calcium flux, at 1 µM; hits give high values.
Experiment [4] has as its system TRPC4 beta (transient receptor potential cation channel C4), mouse. As to the kind of experiment: potentiation of DAMGO EC20 TRPC4 response – cell-based, Fluo-4, HEK293 TRPC4beta/mu-opioid, confirmation (AID 2555;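 active = primary screen hit whose calcium fluorescence ratio, in both repeats, exceeds the weak agonist control mean by 3 SD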). As to conditions: DAMGO EC20, Fluo-4 calcium flux, at 10 µM; hits give high values. (A change in cytosolic calcium serves as a functional read-out for many receptors and channels.)

Experiment [5] concerns the target Short transient receptor potential channel 4 (Mus musculus) (UniProt Q9QUQ5). Nature of the experiment: blockers of DAMGO-evoked TRPC4 calcium flux – cell-based, Fluo4, HEK293 TRPC4beta/mu-opioid, confirmation (AID 2636;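 active = calcium signal cut by more than 3 SD below the full-agonist control yet still positive, in both repeats and the earlier primary screen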). As to conditions: at 10 µM; hits give high values.
Experiment [6] shares this target. Nature of the experiment: blockers of DAMGO-evoked TRPC4 calcium flux – cell-based, second round, Fluo4, HEK293 TRPC4beta/mu-opioid, 1 µM, confirmation (AID 2637;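 active = calcium signal ratio cut to more than 3 SD under the fully stimulated control mean yet still positive, in both repeats and the primary screen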). As to conditions: at 1 µM; hits give high values.
For experiment [7] the target is unchanged. As to the kind of experiment: potentiation of DAMGO-evoked TRPC4 calcium signal – cell-based, HEK293 TRPC4/mu-opioid, Fluo-4 calcium, EC20 DAMGO, dose response (AID 434941;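 active = earlier screen potentiator hit that boosts the TRPC4 ion channel at some dose, with a dose response; inactive = no potentiation, no dose response, or not a prior hit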;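 also: calcium entry triggered by an EC20 dose of DAMGO at the co-expressed mu-opioid receptor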).
Experiment [8] has the same target. Nature of the experiment: block of DAMGO-driven TRPC4 calcium entry – cell-based, HEK293 TRPC4/mu-opioid, Fluo-4 calcium, dose response (AID 434942;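 active = primary screen inhibitor hit that blocks the TRPC4 channel at some tested dose, yielding a dose curve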).
For experiment [9], the target named is Short transient receptor potential channel 6 (Mus musculus) (UniProt Q61143). Nature of the experiment: TRPC6 blockade by TRPC4 inhibitor hits – cell-based, HEK293, membrane potential dye, duplicate, selectivity assay for TRPC4 inhibitor project, confirmation (AID 434948;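 active = active in primary screen and both duplicates, each dropping signal beyond three positive-control SD with fluorescence still positive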). As to conditions: HEK293 TRPC6, membrane potential dye fluorescence, at 10 µM, stimulated with maximal-effect acetylcholine; hits give high values.

Experiment [10] shares this target. As to the kind of experiment: TRPC6 opening by TRPC4 activator hits – cell-based, HEK293, membrane potential dye, duplicate, selectivity assay for TRPC4 activator project, confirmation (AID 434950;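 active = membrane potential signal rise above negative control mean plus 3 SD in both duplicates, also active in the earlier TRPC4 screen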;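 as to activation: 0% = buffer only wells and 100% = acetylcholine maximal-effect wells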). The note with it: HEK293 TRPC6, membrane potential fluorescence, at 10 µM; activation: hits give high values; outcome: activation.
Experiment [11] shares this target. As to the kind of experiment: positive modulators of mouse TRPC6 channel – HEK293 cells, membrane potential dye, duplicate, selectivity assay for TRPC4 potentiator project, confirmation (AID 434952). As to conditions: HEK293 TRPC6, membrane potential dye fluorescence, at 10 µM, maximal acetylcholine added after compound; hits give high values.
Experiment [12] has as its target Short transient receptor potential channel 4 (Mus musculus) (UniProt Q9QUQ5). Nature of the experiment: calcium flux activators in TRPC4/5HT1a cells, counter-screen for TRPC4 activator project, cell-based, second counter screen, HEK293 TRPC4/5HT1a, Fluo-4 (AID 434977;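 active = calcium signal rise above buffer-control mean plus 5 SD in both duplicates, and also a hit in the primary screen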;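 as to activation: plate controls were assay buffer for no effect and maximal serotonin response for full effect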). As to conditions: Fluo-4 calcium flux, at 10 µM; hits give high values.
Experiment [13] can be described thus: serotonin-gated TRPC4 signal block – cell-based, second counter screen, HEK293 TRPC4/5HT1a, Fluo-4, counter-screen for TRPC4 inhibitor project, confirmation (AID 434978;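 active = primary screen active whose calcium signal fell more than 3 SD beyond the full-serotonin control mean in both duplicate plates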;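 as to outcome: serotonin given first at submaximal then at maximal dose after compound preincubation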). As to conditions: Fluo-4 calcium flux, at 10 µM, serotonin added to trigger calcium flux; hits give high values. In general terms: A counterscreen serves to expose hits that act by an unwanted route or on another target.

Experiment [14] deals with TRPC4 (mouse), co-expressed with 5HT1a in HEK293. Nature of the experiment: enhancement of serotonin-evoked TRPC4 response – cell-based, second counter screen, HEK293 TRPC4/5HT1a, Fluo-4, counter-screen for TRPC4 potentiator project, confirmation (AID 434979;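 active = signal rise over 3 SD above mean of control wells given weak agonist, in both repeats and first screen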). As to conditions: Fluo-4 calcium flux, at 10 µM, serotonin added at its EC20 dose; hits give high values.
A short description of experiment [15]: nonspecific calcium rise without TRPC4 – cell-based, HEK293 mu-opioid receptor line, counter-screen for TRPC4 activator project, confirmation (AID 449723;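 active = hit in primary screen, with calcium signal over 5 SD above buffer well mean in both duplicates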;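 also: counter screen cells carry the mu-opioid receptor alone and lack TRPC4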). As to conditions: HEK293 mu-opioid cells, Fluo-4 calcium fluorescence, at 10 µM; hits give high values.
Experiment [16] is described as follows: nonspecific potentiation of DAMGO calcium response – cell-based, HEK293 mu-opioid receptor line, counter-screen for TRPC4 allosteric potentiator project, confirmation (AID 449724;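 active = calcium signal rise more than 3 SD above the low-dose agonist control mean, in both duplicate plates and the primary screen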;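 also: HEK293 cells carrying mu-opioid receptor only with no TRPC4 channel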). As to conditions: HEK293 mu-opioid receptor cells, Fluo-4 calcium flux, at 10 µM, compound added before EC20 DAMGO stimulus; hits give high values.
Experiment [17] can be described thus: nonspecific flux increase, KCNQ1-free cells – parental CHO cells, counter-screen for KCNQ1 potentiator project (AID 493006;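 active = duplicate-averaged activation above buffer control mean plus 5 SD of those controls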;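 as to activation: fluorescence ratio of max minus min over baseline after K+ and Tl+ depolarization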). As to conditions: parental CHO-K1 cells, FluxOR thallium flux, at 10 µM; hits give high values.
Experiment [18] addresses Potassium voltage-gated channel subfamily KQT member 1 (Homo sapiens) (UniProt P51787). Nature of the experiment: enhancement of KCNQ1 channel thallium flux – FluxOR thallium flux, CHO cells, duplicates, confirmation (AID 493007;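 active = potentiation averaged over duplicate wells exceeding buffer-only control mean by more than 3 SD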;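 also: 0% = buffer-only wells and 100% = R-L3 activator control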). As to conditions: KCNQ1 cell line, FluxOR thallium flux fluorescence, at 10 µM; hits give high values, % of reference activator effect, buffer zero.

The target in experiment [19] is Potassium voltage-gated channel subfamily KQT member 2 (Rattus norvegicus) (UniProt O88943). As to the kind of experiment: KCNQ2 thallium flux enhancement – KCNQ2-CHO-K1 cells, selectivity assay for KCNQ1 potentiator project (AID 493009;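 active = mean duplicate potentiation above the buffer control mean plus 5 SD of buffer wells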;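 also: assay conditions were tuned for KCNQ1 rather than KCNQ2 modulators; signal is max minus min fluorescence divided by baseline after thallium stimulus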). As to conditions: FluxOR thallium flux fluorescence, at 10 µM; hits give high values, scaled: buffer 0, activator control 100.
For experiment [20], the target named is Potassium voltage-gated channel subfamily KQT member 1 (Homo sapiens) (UniProt P51787). As to the kind of experiment: KCNQ1 activators by electrophysiology – IonWorks patch clamp, KCNQ1-CHO cells, orthogonal assay for KCNQ1 potentiator project, confirmation (AID 493184;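 active = current rise at least 3 SD above the untreated control mean in each of two repeat wells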). As to conditions: automated patch clamp current, at 10 µM; hits give high values. A general note: In patch-clamp work, channel activity is measured electrically.

SMILES strings stand for the structures. For part of these data: Potency and affinity values are given separately. Activity calls are given as the source filed them.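 The calls were made as follows, unless noted: active = compound raising the membrane signal above positive-control mean plus 3 SD in both repeats, and a primary screen hit; inactive = the rest.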

Sequence of Short transient receptor potential channel 6 (Mus musculus) (Q61143 whole entry, looked up): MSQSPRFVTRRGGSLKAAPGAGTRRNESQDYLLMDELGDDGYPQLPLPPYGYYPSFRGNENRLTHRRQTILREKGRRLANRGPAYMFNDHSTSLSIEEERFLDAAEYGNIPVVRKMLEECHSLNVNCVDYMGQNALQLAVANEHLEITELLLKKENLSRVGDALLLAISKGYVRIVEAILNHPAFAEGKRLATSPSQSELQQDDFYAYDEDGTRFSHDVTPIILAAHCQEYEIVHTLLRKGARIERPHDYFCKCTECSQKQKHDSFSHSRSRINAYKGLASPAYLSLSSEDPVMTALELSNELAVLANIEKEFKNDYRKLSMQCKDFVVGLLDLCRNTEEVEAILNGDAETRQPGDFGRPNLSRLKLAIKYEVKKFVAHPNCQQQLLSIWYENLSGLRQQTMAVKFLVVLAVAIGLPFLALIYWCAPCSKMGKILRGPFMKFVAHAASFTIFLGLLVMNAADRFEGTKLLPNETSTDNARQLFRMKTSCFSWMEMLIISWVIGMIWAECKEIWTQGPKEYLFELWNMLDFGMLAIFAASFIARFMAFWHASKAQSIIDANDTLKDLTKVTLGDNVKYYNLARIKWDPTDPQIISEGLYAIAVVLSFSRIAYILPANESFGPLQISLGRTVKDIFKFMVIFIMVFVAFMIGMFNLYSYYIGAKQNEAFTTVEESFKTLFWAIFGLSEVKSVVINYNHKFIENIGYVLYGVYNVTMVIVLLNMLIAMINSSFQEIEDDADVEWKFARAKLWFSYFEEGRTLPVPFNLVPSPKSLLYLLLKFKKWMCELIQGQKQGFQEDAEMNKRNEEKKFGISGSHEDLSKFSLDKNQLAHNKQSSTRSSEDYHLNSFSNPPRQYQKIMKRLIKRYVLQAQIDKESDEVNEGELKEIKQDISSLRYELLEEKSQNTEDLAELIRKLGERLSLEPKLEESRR
Sequence of Short transient receptor potential channel 4 (Mus musculus) (Q9QUQ5 whole entry, looked up): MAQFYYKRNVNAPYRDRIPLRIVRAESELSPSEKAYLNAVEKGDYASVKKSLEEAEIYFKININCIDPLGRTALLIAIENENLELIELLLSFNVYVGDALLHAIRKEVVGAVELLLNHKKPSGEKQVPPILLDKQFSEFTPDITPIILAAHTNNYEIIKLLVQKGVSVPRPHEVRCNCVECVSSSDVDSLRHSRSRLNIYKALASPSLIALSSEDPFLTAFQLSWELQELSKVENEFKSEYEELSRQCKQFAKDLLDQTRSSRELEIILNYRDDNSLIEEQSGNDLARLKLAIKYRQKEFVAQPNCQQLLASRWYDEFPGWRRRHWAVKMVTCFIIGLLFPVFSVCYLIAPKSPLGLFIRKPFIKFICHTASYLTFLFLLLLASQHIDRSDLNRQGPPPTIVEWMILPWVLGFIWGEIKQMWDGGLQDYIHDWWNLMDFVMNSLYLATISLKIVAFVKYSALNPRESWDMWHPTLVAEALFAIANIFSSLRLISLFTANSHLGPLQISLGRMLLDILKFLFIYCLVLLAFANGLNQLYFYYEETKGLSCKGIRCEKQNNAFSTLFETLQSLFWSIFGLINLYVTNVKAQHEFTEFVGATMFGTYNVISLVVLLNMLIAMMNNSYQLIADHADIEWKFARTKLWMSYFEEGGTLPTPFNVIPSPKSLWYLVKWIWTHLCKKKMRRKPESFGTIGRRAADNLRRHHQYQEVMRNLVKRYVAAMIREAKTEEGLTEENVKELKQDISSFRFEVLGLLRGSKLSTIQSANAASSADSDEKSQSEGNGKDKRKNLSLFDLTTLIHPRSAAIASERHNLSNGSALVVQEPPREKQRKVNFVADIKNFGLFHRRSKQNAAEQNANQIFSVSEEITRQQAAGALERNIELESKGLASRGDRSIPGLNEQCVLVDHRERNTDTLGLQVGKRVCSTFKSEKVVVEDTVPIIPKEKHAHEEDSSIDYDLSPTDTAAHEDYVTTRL
Sequence of Potassium voltage-gated channel subfamily KQT member 1 (Homo sapiens) (P51787 whole entry, looked up): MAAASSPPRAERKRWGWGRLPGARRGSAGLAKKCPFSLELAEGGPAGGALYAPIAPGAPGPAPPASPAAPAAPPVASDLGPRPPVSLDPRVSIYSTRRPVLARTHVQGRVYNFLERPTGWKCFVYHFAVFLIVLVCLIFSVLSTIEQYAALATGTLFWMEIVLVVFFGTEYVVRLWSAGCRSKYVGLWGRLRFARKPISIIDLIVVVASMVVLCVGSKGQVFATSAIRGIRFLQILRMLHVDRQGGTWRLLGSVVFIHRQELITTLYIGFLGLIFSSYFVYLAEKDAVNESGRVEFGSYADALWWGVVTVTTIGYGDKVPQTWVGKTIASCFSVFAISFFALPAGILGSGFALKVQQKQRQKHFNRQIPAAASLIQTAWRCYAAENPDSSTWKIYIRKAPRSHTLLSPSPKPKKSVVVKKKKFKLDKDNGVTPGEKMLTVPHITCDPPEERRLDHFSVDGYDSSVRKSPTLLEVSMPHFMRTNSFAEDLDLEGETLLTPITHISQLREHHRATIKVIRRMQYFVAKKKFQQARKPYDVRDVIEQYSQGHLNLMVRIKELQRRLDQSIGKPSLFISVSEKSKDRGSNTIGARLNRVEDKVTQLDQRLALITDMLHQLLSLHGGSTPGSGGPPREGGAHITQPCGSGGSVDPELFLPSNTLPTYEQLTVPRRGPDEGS
Sequence of Potassium voltage-gated channel subfamily KQT member 2 (Rattus norvegicus) (O88943 whole entry, looked up): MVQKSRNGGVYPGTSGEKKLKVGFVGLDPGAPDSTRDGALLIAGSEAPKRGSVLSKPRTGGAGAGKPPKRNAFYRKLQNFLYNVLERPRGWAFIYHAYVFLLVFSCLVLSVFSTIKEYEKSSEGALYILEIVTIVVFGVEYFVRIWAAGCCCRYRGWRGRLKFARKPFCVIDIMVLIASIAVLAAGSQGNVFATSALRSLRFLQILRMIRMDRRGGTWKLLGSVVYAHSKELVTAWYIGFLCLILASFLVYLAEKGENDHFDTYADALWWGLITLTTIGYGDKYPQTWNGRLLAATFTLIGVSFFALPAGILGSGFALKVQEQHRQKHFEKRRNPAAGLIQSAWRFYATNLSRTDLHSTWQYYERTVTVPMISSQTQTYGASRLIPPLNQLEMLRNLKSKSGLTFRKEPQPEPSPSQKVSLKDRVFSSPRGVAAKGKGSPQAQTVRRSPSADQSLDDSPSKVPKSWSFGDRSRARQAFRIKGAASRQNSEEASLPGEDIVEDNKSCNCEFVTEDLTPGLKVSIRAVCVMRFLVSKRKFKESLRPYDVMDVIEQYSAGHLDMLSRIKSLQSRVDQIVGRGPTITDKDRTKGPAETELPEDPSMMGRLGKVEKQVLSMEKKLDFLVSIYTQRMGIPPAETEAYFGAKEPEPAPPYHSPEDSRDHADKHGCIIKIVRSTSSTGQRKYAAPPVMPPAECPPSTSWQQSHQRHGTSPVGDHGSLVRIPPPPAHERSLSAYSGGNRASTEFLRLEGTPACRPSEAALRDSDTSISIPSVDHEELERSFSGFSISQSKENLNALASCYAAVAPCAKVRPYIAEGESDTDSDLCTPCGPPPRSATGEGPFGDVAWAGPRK

Regarding `Cc1cc(OCCCn2ccnc2)cc(C)c1Cl`, the activation in [1] was 67% (active); in experiment [10] it was 47.5% (active); in [12] it was 15.8% (active). Moreover, the outcome in [2], in [3], in experiment [4], in experiment [5], in experiment [6] and in experiment [7] was inactive. For the same compound, the result in experiment [8], in experiment [9], in experiment [11], in experiment [13], in experiment [14] and in experiment [15] was inactive. The outcome in [16] was inactive.
With `CN(C)CCCN(C(=O)c1ccc(S(=O)(=O)N2CCCc3ccccc32)cc1)c1nc2ccc(F)cc2s1`, the activation in [1] was 134% (active); in [15] it was 14.7% (active). In addition, the outcome in experiment [2], in experiment [3], in experiment [4], in experiment [5], in experiment [6] and in experiment [7] was inactive. For the same compound, the outcome in experiment [8], in experiment [9], in experiment [10], in experiment [11], in experiment [12] and in experiment [13] was inactive. Further, the result in experiment [14] and in experiment [16] was inactive.
As for `COc1ccccc1C(=O)NNC(=S)NC(=O)c1sc2ccccc2c1Cl`, the result in experiment [1], in experiment [2], in experiment [3], in experiment [4], in [5] and in experiment [6] was inactive. For the same compound, the result in [7], in [8], in experiment [9], in [11], in experiment [14] and in experiment [15] was inactive. Besides, the result in experiment [16] and in [20] was inactive. The activation in experiment [10] is 30.5% (active); in [12], 14.7% (active); in experiment [17] it was 278% (active). For the same compound, the inhibition (usually how much of the control response was suppressed) in [13] was 38.3% (active). For the same compound, the values for the potentiation in experiment [18] and in experiment [19] were 150% (active) and 287% (active), respectively.
For `Cc1sc2nc(CSc3ccccc3)nc(NCCN(C)C)c2c1C`, the values for the activation in experiment [1] and in experiment [12] were 173% (active) and 15.2% (active), respectively. In addition, the result in experiment [2], in experiment [3], in experiment [4], in experiment [5], in experiment [6] and in experiment [7] was inactive. Further, the outcome in [8], in experiment [9], in [10], in experiment [11], in experiment [13] and in [14] was inactive. Further, the outcome in experiment [15] and in experiment [16] was inactive.
Turning to `CCCOc1ccc(C(=O)NC(=S)NNC(=O)c2c(-c3ccccc3)noc2C)cc1`, the values for the activation in experiment [1], in [12] and in [15] were 107% (active), 92.6% (active) and 39.4% (active), respectively. Moreover, the result in experiment [2], in experiment [3], in experiment [4], in [5], in [6] and in experiment [7] was inactive. The result in experiment [8], in experiment [9], in experiment [10], in [11], in experiment [13] and in experiment [14] was inactive. The outcome in experiment [16], in experiment [17], in experiment [19] and in [20] was inactive. Besides, in experiment [18], the potentiation is 28.5% (active).
Take `COc1cc(OC)cc(C(=O)NC(=S)NNC(=O)[C@H]2C[C@@H]2c2ccccc2)c1`: the activation in experiment [1] was 162% (active); in [12] it was 99% (active); in experiment [15], 40.4% (active). The outcome in [2], in experiment [3], in experiment [4], in experiment [5], in [6] and in [7] was inactive. In addition, the outcome in experiment [8], in experiment [9], in experiment [10], in experiment [11], in experiment [13] and in experiment [14] was inactive. The result in experiment [16], in experiment [17], in experiment [19] and in [20] was inactive. In experiment [18], the potentiation was 37.5% (active).

The record behind these values is PubChem BioAssay.
